# From PubChem BioAssay (Tox21)
# Results filed as inconclusive are left out. A call without a number means that no potency is given here. The source made the active and inactive calls. Unless noted, the call rests on the fitted dose curve; in most records, active means well fitted curve in the direction sought with a large enough effect in the repeat runs; inconclusive means weak or mixed curves; inactive means no such curve, though single readings can be large; an effect the other way counts as inactive or inconclusive.
# Legend:
# [1] = qHTS assay to identify small molecule antagonists of the sonic hedgehog signaling (Shh) pathway (AID 1259369; calls by dose curve; further: nearly all actives have a fitted effect of over 45% in size; further: potency means the concentration at half of the fitted maximal effect)
# In short: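 Screening used 3T3Gli1-Luc cells at 2,000 per well, compounds delivered in DMSO, and conditioned medium as agonist stimulus; plates incubated 24hr at 37 C and 5% CO2 before a 30min luciferase step.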
# [2] = qHTS assay to identify small molecule agonists of the androgen receptor (AR) signaling pathway in the presence of an antagonist - cell viability counter screen (AID 1259379);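 further: MDA-kb2 human breast cancer cells carrying an MMTV luciferase reporter; series mostly up to about 92 µM; nearly all actives have a fitted effect of over 25% in size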
# In short: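 In MDA-kb2 cells (human breast carcinoma, MMTV-luciferase), compounds at 15 concentrations plus 3.0uM nilutamide; 16 hr, 37C, 0% CO2; CellTiter-Fluor fluorescence read for viability.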
# [3] = qHTS assay to identify small molecule antagonists of the estrogen receptor beta (ER-beta) signaling pathway - cell viability counter screen (AID 1259382); further: nearly all actives have a fitted effect of over 55% in size; further: potency means the concentration at half of the fitted maximal effect
# In short: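 Tox21 10K library tested in qHTS format on ER-beta-bla HEK293T cells stimulated with 1nM E2; 16 hr treatment at 37C. Same-well CellTiter-Glo luminescence served as the cell viability measure.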
# [4] = qHTS assay to identify small molecule agonists or antagonists of the thyroid stimulating hormone receptor (TSHR) signaling pathway - wild type cell line counter screen (AID 1259384; calls by dose curve)
# In short: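 Wild-type Hek293 cells, 800/well, 18 h at 37C, then compound with Ro20-1724 for 30 min RT. cAMP by HTRF (cAMP-d2/anti-cAMP cryptate), 1 h RT, fluorescence read. 15 concentrations, triplicates.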
# [5] = target: Progesterone receptor (Homo sapiens) (UniProt P06401); assay: qHTS assay to identify small molecule agonists of the progesterone receptor (PR) signaling pathway (AID 1346784; calls by dose curve; further: nearly all actives have a fitted effect of over 30% in size)
# Chain of Progesterone receptor (Homo sapiens) (P06401 whole entry, looked up): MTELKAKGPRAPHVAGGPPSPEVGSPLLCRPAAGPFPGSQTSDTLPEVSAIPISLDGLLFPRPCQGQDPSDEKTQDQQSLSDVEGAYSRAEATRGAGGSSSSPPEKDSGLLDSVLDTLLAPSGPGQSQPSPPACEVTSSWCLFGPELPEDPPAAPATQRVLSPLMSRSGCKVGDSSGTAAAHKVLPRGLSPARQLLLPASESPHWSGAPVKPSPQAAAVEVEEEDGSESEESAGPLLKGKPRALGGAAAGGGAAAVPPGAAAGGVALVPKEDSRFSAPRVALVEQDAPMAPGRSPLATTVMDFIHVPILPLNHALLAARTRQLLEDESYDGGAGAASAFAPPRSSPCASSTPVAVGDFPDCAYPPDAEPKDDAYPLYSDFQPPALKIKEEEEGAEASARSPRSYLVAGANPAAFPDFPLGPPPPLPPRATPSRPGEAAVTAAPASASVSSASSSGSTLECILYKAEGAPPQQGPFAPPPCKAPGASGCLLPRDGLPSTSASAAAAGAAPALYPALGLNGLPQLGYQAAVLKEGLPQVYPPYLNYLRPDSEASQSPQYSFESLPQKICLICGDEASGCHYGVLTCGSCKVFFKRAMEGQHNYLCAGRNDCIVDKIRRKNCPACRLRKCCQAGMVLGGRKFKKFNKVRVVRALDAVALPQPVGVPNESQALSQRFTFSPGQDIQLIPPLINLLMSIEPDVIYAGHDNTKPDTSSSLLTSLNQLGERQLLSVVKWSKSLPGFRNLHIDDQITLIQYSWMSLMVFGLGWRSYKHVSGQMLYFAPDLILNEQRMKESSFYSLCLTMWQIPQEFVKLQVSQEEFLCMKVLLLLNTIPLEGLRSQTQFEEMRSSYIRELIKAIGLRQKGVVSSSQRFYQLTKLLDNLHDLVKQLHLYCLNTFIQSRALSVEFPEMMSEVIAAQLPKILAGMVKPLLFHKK
# In short: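 PR-UAS-bla HEK 293T cells (beta-lactamase reporter under UAS) in 2% charcoal-stripped FBS, dosed with 23 nL compound after 6 hr, incubated 16hr at 37C. LiveBLAzer B/G FRET substrate added, fluorescence read after 2 hours.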
# [6] = target: Progesterone receptor (Homo sapiens) (UniProt P06401); assay: qHTS assay to identify small molecule antagonists of the progesterone receptor (PR) signaling pathway (AID 1346795; active means well fitted inhibition curve with a large enough effect in the signal ratio in the repeat runs, not every such curve was filed as active; the % refers to the signal ratio)
# In short: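 PR-UAS-bla HEK293T cells with beta-lactamase reporter under UAS control, in 2% charcoal-stripped FBS, treated with compounds plus 1 nM promegestone (R5020, final) for 16 hr at 37C. Read-out: FRET beta-lactamase substrate fluorescence after 2 hr at room temperature.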
# [7] = qHTS assay to identify small molecule antagonists of the progesterone receptor (PR) signaling pathway - cell viability counter screen (AID 1346798); further: nearly all actives have a fitted effect of over 50% in size; further: potency means the concentration at half of the fitted maximal effect
# In short: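 PR-UAS-bla HEK293T cells, 3,000/well in 2% charcoal-stripped FBS medium, dosed with compounds plus R5020 agonist and incubated 16 h at 37C. Viability then measured in the same wells by CellTiter-Glo luminescence after 30 min at RT.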
# [8] = qHTS assay to identify small molecule antagonists of the TGF-beta/Smad signaling pathway - cell viability counter screen (AID 1346824); further: nearly all actives have a fitted effect of over 50% in size
# In short: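 SBE-bla HEK 293T cells, incubated overnight, then compound plus 0.25 ng/mL TGF-beta1 (stock added) for 5 hr at 37 C. Viability was read in the same wells by CellTiter-Glo luminescence after 30 min at room temperature.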
# [9] = qHTS assay to identify small molecule agonists of the TGF-beta/Smad signaling pathway - cell viability counter screen (AID 1346829); further: top concentration of the series differs between compounds; nearly all actives have a fitted effect of over 45% in size
# In short: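 Here the cytotoxicity of library compounds is measured in SBE-bla HEK 293T cells treated for 5 hr, using CellTiter-Glo added to wells already read for the beta-lactamase reporter.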
# [10] = qHTS assay to identify small molecule agonists of the TGF-beta/Smad signaling pathway (AID 1346859; active means well fitted activation curve with a large enough effect in the signal ratio in the repeat runs, not every such curve was filed as active; the % refers to the signal ratio; further: series mostly up to about 77 µM)
# In short: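 SBE-bla HEK293T cells plated overnight, then compound exposure for 5 h at 37 C. Beta-lactamase reporter read with LiveBLAzer B/G FRET substrate after 2 h at room temperature, fluorescence at 405 nm excitation, 460/530 nm emission.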
# [11] = target: Thyrotropin-releasing hormone receptor (Homo sapiens) (UniProt P34981); assay: qHTS assay to identify small molecule antagonists of the thyrotropin-releasing hormone receptor (TRHR) signaling pathway (AID 1346877; active means well fitted inhibition curve with a large enough effect in the repeat runs, not every such curve was filed as active; further: series mostly up to about 51 µM)
# Chain of Thyrotropin-releasing hormone receptor (Homo sapiens) (P34981 whole entry, looked up): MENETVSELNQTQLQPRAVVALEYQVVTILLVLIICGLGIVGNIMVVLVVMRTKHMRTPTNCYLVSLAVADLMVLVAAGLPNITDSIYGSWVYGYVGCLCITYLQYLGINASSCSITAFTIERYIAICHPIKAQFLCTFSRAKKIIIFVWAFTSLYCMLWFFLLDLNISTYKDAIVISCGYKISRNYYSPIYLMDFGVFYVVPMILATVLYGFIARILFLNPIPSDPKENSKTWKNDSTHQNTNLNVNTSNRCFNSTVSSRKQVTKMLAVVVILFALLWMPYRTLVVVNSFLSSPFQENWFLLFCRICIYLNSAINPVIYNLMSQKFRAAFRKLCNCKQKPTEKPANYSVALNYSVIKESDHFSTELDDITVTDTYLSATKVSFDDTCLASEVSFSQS
# In short: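 In this cell-based calcium flux format, HEK293 cells expressing TRHR received test compound for 5 min before the agonist TRH (1 nM final). Dye loading lasted 2 h at 37 °C.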
# [12] = target: Thyrotropin-releasing hormone receptor (Homo sapiens) (UniProt P34981); assay: qHTS assay to identify small molecule agonists of the thyrotropin-releasing hormone receptor (TRHR) signaling pathway (AID 1346891; calls by dose curve; further: potency means the concentration at half of the fitted maximal effect; on activation: series mostly up to about 58 µM)
# In short: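 HEK293 cells expressing TRHR plated 18 h at 37 C/5% CO2, calcium dye-loaded 2 h at 37 C, then compound added (agonist mode); kinetic calcium fluorescence read 3 min at 1 s intervals; 15 concentrations in triplicate.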
# [13] = qHTS assay to identify small molecule agonists of the estrogen receptor beta (ER-beta) signaling pathway - cell viability counter screen (AID 1259380); further: nearly all actives have a fitted effect of over 30% in size; further: potency means the concentration at half of the fitted maximal effect
# In short: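 Viability of ER-beta-UAS-bla HEK293T cells was determined by CellTiter-Glo luminescence following 16 hr treatment with test compounds at 37C.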
# [14] = target: Thyrotropin receptor (Homo sapiens) (UniProt P16473); assay: qHTS assay to identify small molecule antagonists of the thyroid stimulating hormone receptor (TSHR) signaling pathway (AID 1259385; calls by dose curve; further: nearly all actives have a fitted effect of over 20% in size)
# Chain of Thyrotropin receptor (Homo sapiens) (P16473 whole entry, looked up): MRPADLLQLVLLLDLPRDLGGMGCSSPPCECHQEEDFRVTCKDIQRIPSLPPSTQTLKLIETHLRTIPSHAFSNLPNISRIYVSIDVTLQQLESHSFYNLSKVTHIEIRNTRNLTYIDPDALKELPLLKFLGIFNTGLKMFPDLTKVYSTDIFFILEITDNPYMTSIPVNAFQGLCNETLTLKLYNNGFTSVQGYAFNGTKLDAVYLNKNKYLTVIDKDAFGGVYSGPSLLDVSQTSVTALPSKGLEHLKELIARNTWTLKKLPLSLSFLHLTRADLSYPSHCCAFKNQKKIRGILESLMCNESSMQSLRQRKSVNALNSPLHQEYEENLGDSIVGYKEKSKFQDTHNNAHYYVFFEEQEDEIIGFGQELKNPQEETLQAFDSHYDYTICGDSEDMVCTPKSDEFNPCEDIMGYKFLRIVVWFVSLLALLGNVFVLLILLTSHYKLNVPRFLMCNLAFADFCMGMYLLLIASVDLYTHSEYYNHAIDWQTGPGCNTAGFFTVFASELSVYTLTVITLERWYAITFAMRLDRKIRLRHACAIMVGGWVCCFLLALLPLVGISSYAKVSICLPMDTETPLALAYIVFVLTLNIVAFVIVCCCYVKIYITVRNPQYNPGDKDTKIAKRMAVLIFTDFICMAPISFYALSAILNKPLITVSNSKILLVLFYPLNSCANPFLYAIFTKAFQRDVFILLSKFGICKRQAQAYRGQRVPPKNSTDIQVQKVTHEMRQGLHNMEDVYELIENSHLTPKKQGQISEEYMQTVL
# In short: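 TSHR-HEK293 cells (800/well) plated 18 h, then compounds with Ro20-1724 and TSH at 1.5 ng/mL final, 30 min at room temperature. cAMP quantified by HTRF (cAMP-d2/anti-cAMP-cryptate, 1 h); 15 concentrations in triplicate.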
# [15] = qHTS assay to identify small molecule agonists of the estrogen receptor alpha (ER-alpha) signaling pathway in the presence of an antagonist - cell viability counter screen (AID 1259386);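 further: cells exposed to compounds for 22 h at 37 °C before the viability read; nearly all actives have a fitted effect of over 30% in size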; further: potency means the concentration at half of the fitted maximal effect
# In short: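 Fluorescent CellTiter-Fluor viability signal from VM7Luc4E2 cells, with the reagent added during the final hour of a 22hr compound exposure at 37C in the presence of 10.0nM ICI-182,780.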
# [16] = target: Estrogen receptor beta (Homo sapiens) (UniProt Q92731); assay: qHTS assay to identify small molecule agonists of the estrogen receptor beta (ER-beta) signaling pathway (AID 1259377; active means well fitted activation curve with a large enough effect in the signal ratio in the repeat runs, not every such curve was filed as active; the % refers to the signal ratio)
# Chain of Estrogen receptor beta (Homo sapiens) (Q92731 whole entry, looked up): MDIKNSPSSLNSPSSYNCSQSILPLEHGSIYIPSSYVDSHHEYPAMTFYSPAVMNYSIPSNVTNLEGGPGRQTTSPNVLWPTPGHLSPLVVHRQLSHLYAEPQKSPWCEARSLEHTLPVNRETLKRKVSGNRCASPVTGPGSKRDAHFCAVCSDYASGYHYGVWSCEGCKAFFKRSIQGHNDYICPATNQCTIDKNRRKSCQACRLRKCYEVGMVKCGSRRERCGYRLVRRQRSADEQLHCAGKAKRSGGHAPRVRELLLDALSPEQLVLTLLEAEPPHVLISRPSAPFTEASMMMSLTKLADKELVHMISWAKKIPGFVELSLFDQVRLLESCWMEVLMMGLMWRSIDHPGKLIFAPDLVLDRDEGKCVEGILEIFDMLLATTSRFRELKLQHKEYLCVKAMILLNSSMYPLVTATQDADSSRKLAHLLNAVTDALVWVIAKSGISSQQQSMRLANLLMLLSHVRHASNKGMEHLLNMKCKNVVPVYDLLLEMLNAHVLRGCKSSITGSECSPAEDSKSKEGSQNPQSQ
# In short: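 ER-beta-UAS-bla HEK293T cells in medium with 2% charcoal-stripped FBS were exposed to compounds for 16 h at 37C. Beta-lactamase reporter activity was read as fluorescence after 2 h with LiveBLAzer B/G FRET substrate at room temperature.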
# [17] = target: Estrogen receptor beta (Homo sapiens) (UniProt Q92731); assay: qHTS assay to identify small molecule antagonists of the estrogen receptor beta (ER-beta) signaling pathway (AID 1259378; active means well fitted inhibition curve with a large enough effect in the signal ratio in the repeat runs, not every such curve was filed as active; the % refers to the signal ratio; further: potency means the concentration at half of the fitted maximal effect)
# In short: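 ER-beta-UAS-bla HEK293T cells in 2% charcoal-stripped FBS medium treated with compound plus 1nM final 17-beta-estradiol for 16 hr at 37C. Beta-lactamase reporter read by FRET substrate fluorescence after 2 hours at room temperature.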
# [18] = target: Androgen receptor (Homo sapiens) (UniProt P10275); assay: qHTS assay to identify small molecule agonists of the androgen receptor (AR) signaling pathway in the presence of an antagonist (AID 1259381; calls by dose curve; further: nearly all actives have a fitted effect of over 15% in size)
# Chain of Androgen receptor (Homo sapiens) (P10275 whole entry, looked up): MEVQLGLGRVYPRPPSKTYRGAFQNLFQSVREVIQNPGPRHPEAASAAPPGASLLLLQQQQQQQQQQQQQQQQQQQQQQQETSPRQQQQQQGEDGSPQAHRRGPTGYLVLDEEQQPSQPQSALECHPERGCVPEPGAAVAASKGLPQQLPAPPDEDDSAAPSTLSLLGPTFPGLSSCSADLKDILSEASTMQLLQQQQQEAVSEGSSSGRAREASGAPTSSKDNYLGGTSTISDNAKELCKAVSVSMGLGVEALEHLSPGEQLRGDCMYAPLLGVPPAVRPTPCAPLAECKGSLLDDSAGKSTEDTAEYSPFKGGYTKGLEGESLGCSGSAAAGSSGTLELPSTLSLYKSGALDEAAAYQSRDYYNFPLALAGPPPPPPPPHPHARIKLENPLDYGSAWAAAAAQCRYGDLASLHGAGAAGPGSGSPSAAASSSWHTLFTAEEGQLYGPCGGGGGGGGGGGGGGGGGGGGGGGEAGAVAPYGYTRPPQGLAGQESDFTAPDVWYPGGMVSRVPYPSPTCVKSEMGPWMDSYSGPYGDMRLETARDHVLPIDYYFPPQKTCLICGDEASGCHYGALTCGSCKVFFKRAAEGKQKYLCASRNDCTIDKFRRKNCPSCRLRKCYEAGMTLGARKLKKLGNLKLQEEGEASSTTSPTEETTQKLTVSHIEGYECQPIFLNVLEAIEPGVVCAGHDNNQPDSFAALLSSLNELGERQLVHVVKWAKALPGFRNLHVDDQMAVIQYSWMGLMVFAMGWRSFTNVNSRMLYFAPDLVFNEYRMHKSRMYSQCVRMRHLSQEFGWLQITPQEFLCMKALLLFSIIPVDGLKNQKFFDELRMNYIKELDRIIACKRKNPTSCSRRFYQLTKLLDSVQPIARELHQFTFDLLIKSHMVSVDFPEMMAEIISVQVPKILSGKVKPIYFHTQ
# In short: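 Here, 15-concentration compound series were pin-transferred onto MDA-kb2 MMTV-luciferase cells already dosed with nilutamide (3.0uM final). After 16hr at 37C, ONE-Glo was added and luminescence read 30min later at room temperature.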
# [19] = target: Estrogen receptor (Homo sapiens) (UniProt P03372); assay: qHTS assay to identify small molecule agonists of the estrogen receptor alpha (ER-alpha) signaling pathway in the presence of an antagonist (AID 1259383; calls by dose curve; further: top concentration of the series differs between compounds; nearly all actives have a fitted effect of over 15% in size)
# Chain of Estrogen receptor (Homo sapiens) (P03372 whole entry, looked up): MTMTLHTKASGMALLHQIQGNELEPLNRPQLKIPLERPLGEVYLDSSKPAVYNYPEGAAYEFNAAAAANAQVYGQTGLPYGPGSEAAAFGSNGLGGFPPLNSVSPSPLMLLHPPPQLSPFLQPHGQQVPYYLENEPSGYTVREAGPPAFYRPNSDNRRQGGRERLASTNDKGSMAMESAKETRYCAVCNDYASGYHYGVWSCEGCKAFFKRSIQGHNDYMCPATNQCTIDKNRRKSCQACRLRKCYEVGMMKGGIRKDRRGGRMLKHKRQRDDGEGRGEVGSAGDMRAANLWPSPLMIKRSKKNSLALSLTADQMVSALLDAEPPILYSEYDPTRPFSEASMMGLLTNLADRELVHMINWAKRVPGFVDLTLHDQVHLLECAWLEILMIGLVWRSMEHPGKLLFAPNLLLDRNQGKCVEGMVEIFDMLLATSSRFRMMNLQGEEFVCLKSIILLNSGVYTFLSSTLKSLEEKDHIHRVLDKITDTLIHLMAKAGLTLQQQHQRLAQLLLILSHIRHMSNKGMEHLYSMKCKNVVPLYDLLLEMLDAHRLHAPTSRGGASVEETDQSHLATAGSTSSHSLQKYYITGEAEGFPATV
# In short: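 In VM7Luc4E2 cells, 4,000 per well, compounds at 15 concentrations were co-incubated 22hr at 37C with 10.0nM final ICI-182,780. Luminescence from the stably transfected 4×ERE-luciferase reporter was recorded 30min after ONE-Glo addition.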
# [20] = qHTS assay to identify small molecule agonists of the progesterone receptor (PR) signaling pathway - cell viability counter screen (AID 1346799; calls by dose curve; further: nearly all actives have a fitted effect of over 45% in size)
# In short: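 Counter screen in the PR-UAS-bla HEK293T wells (2% charcoal-stripped FBS, 16 h compound exposure at 37 C) after the bla read. CellTiter-Glo added, 30 min at room temperature, luminescence read as cell viability.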
Structure (SMILES),Potency [1],Potency [2],Potency [3],Potency [4],Potency [5],Potency [6],Potency [7],Potency [8],outcome [9],Potency [10],outcome [11],Potency [12],Potency [13],Potency [14],Potency [15],Potency [16],Potency [17],Potency [18],Potency [19],Potency [20]
CCN(CC)CCOC(=O)C(Cc1cccc2ccccc12)CC1CCCO1 (configuration not stated),inactive,inactive,inactive,inactive,inactive,inactive,inactive,inactive,inactive,inactive,inactive,inactive,–,–,–,–,–,–,–,–
CC(C)C[C@H]1C(=O)N2CCC[C@H]2[C@]2(O)O[C@](NC(=O)[C@@H]3C=C4c5cccc6[nH]c(Br)c(c56)C[C@H]4N(C)C3)(C(C)C)C(=O)N12,5.19 µM (active),–,inactive,inactive,inactive,inactive,–,inactive,inactive,inactive,inactive,inactive,inactive,inactive,inactive,–,–,–,–,–
CN1CCN(C(c2ccccc2)c2ccccc2)CC1,–,inactive,inactive,inactive,inactive,inactive,inactive,inactive,inactive,inactive,inactive,inactive,inactive,inactive,inactive,inactive,inactive,inactive,inactive,inactive
O=C(O)C1(C(=O)Nc2ccc(Cl)cc2Cl)CC1,inactive,–,–,inactive,–,–,–,inactive,inactive,–,inactive,inactive,15.4 µM (active),inactive,inactive,–,–,inactive,inactive,–
CCCCC,–,inactive,inactive,inactive,–,inactive,inactive,inactive,inactive,inactive,–,27.1 µM (active),inactive,inactive,inactive,inactive,inactive,–,–,inactive
CCOc1ccc(N)c([N+](=O)[O-])c1,inactive,–,inactive,inactive,inactive,–,inactive,inactive,inactive,inactive,inactive,inactive,inactive,inactive,–,–,–,–,inactive,inactive
Cc1cccc(C)c1OCC(=O)N[C@@H](Cc1ccccc1)[C@@H](O)C[C@H](Cc1ccccc1)NC(=O)[C@H](C(C)C)N1CCCNC1=O,29.8 µM (active),–,23.7 µM (active),inactive,–,–,29.8 µM (active),inactive,–,–,–,–,23.7 µM (active),inactive,29.8 µM (active),–,–,inactive,inactive,–
c1ccc(CNCCNCc2ccccc2)cc1,–,inactive,inactive,inactive,inactive,inactive,inactive,inactive,inactive,inactive,inactive,inactive,inactive,inactive,inactive,inactive,10.6 µM (active),–,inactive,inactive
